# According to PubChem BioAssay (EPA / NIEHS):
# Results filed as inconclusive are left out. The source made the active and inactive calls. The calls were made as follows: active = hit-call score of the fitted dose curve at least 0.9, where 1 is the maximum; inconclusive = response in the unintended direction; inactive = score below 0.9.
# Key:
# [1] = biological target: Estrogen receptor (Homo sapiens) (UniProt P03372); test: NVS_NR_hER: NovaScreen (NVS) Nuclear Receptor Binding Assay for human Estrogen Receptor (ER) (AID 2283348)
# Outline: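 Cell-free MCF7-derived ER preparation, specific radioligand displaced by test compound, read by scintillation counting 18 h post-dosing. Duplicate single-point 25 uM screen, then concentration-response confirmation; DMSO baseline.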
# [2] = biological target: Estrogen receptor (Homo sapiens) (UniProt P03372); test: OT_ER_ERaERa_1440: Odyssey Thera (OT) 24-hour HEK293T Protein-Complementation Assay for Estrogen Receptor-alpha/-alpha Homodimer (AID 2283349);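 also: hits raise fluorescence above DMSO for agonists and antagonists alike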
# Outline: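 HEK293T, stable ERα LBD (aa 310-547) homodimer PCA; 24 h compound exposure; mean fluorescence intensity (nuclear for agonists, nuclear plus cytoplasmic for antagonists) vs vehicle; positive fitting direction, DMSO baseline.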
# [3] = biological target: Estrogen receptor (Homo sapiens) (UniProt P03372); test: OT_ER_ERaERa_0480: Odyssey Thera (OT) 8-hour HEK293T Protein-Complementation Assay for Estrogen Receptor-alpha/-alpha Homodimer (AID 2283351);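 also: rise in fluorescence from reassembled reporter fragments on ERα LBD homodimer in nucleus or whole cell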
# Outline: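 Cells were treated for 8 hours, then imaged on a laser scanning plate cytometer. Complementation of reporter fragments fused to the human ERα ligand-binding domain (residues 310-547) in HEK293T gave fluorescence, and gain of signal over vehicle was fitted.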
# [4] = biological target: T1, Estrogen receptor (Homo sapiens) + Estrogen receptor beta (Homo sapiens) (UniProt P03372+Q92731); test: OT_ER_ERaERb_0480: Odyssey Thera (OT) 8-hour HEK293T Protein-Complementation Assay for Estrogen Receptor-alpha/-beta Heterodimer (AID 2283352)
# Outline: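 Human HEK293T cells were treated for 8 hours and receptor heterodimerisation was detected through reconstitution of a fluorescent reporter split between ER-alpha and ER-beta ligand-binding domains. Activity was analysed as gain of signal against DMSO.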
# [5] = biological target: Androgen Receptor/SRC-1 Co-activator, AR (gene 367) (UniProt P10275); test: OT_AR_ARSRC1_0960: Odyssey Thera (OT) 16-hour HEK293T Protein-Complementation Assay for Androgen Receptor/SRC-1 Co-activator (AID 2283353);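 also: actives raise the signal above DMSO so potency reflects increased AR and SRC-1 complex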
# Outline: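 Stable HEK293T line carries AR and SRC-1 each linked to a Venus fragment; chemicals are applied for 16 h, cells imaged at two wavelengths, and the 488 nm nucleus/cytoplasm ratio is taken as the signal, rising relative to DMSO.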
# [6] = biological target: Androgen Receptor/SRC-1 Co-activator, AR (gene 367) (UniProt P10275); test: OT_AR_ARSRC1_0480: Odyssey Thera (OT) 8-hour HEK293T Protein-Complementation Assay for Androgen Receptor/SRC-1 Co-activator (AID 2283354);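 also: hits raise the complementation signal above DMSO so AC50 marks enhancers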
# Outline: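 Reconstituted split-Venus YFP signal from AR–SRC-1 interaction, read by imaging 8 h post-dose in stable HEK293T lines. The 488 nm nucleus-to-cytoplasm ratio (≥400 cells/image) was fitted upward against DMSO.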
# [7] = biological target: T1, Estrogen receptor (Homo sapiens) + Estrogen receptor beta (Homo sapiens); test: OT_ER_ERaERb_1440: Odyssey Thera (OT) 24-hour HEK293T Protein-Complementation Assay for Estrogen Receptor-alpha/-beta Homodimer (AID 2283356);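 also: heteromer of ER alpha and ER beta binding domains; hits raise reporter fluorescence and both agonists and antagonists give an increase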
# Outline: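 24 h exposure; HEK293T PCA cells with ERα/ERβ LBD fragments; signal rise in nuclear or whole-cell fluorescence over vehicle.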
# [8] = biological target: Estrogen receptor beta (Homo sapiens) (UniProt Q92731); test: OT_ER_ERbERb_0480: Odyssey Thera (OT) 8-hour HEK293T Protein-Complementation Assay for Estrogen Receptor-beta/-beta Homodimer (AID 2283357);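 also: active means signal gain over DMSO baseline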
# Outline: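 ER-beta LBD homodimer PCA stably expressed in HEK293T; 8 h compound exposure, then formaldehyde fixation and Draq5 staining. Gain in nuclear/cytoplasmic fluorescence intensity versus DMSO vehicle, read on laser scanning cytometer.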
# [9] = biological target: Retinoic acid receptor alpha (Homo sapiens) (UniProt P10276); test: NVS_NR_hRAR_Antagonist: NovaScreen (NVS) Nuclear Receptor Binding Assay for human Retinoic Acid Alpha Receptor Antagonism (RAR) (AID 2283358)
# Outline: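 RARalpha antagonism was read by TR-FRET as loss of binding signal versus DMSO, 2 h after chemical addition, in a biochemical format. Single-concentration duplicates (25 uM) were run first, and actives were retested in concentration series.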
# [10] = biological target: Glucocorticoid receptor (Homo sapiens) (UniProt P04150); test: NVS_NR_hGR: NovaScreen (NVS) Nuclear Receptor Binding Assay for human Glucocorticoid Receptor (GR) (AID 2283363);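 also: activity is loss of specific radioligand binding signal relative to DMSO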
# Outline: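 Compounds first tested in duplicate at 25 uM, actives followed up in concentration series. Binding to extracted GR protein measured as competitive radioligand displacement, filter scintillation read 16 h post-dosing, normalised to DMSO.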
# [11] = biological target: Nuclear receptor subfamily 1 group I member 2 (Homo sapiens) (UniProt O75469); test: NVS_NR_hPXR: NovaScreen (NVS) Nuclear Receptor Binding Assay for human Pregnane X Receptor (PXR) (AID 2283365);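 also: a drop in FRET signal versus DMSO baseline means the compound binds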
# Outline: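 Read-out: TR-FRET, human PXR, 2 h post-dosing, cell-free. Loss of signal vs DMSO taken as binding activity; 25 uM primary, concentration series secondary.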
# [12] = test system: guinea pig Dopamine Transporter (DAT), gene 100714898; test: NVS_TR_gDAT: NovaScreen (NVS) Transporter Assay for guinea pig Dopamine Transporter (DAT) (AID 2283369);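 also: active compounds lower bound radioligand signal relative to DMSO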
# Outline: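 Primary pass: duplicate wells at 25 uM, threshold e.g. 30% inhibition. Follow-up: singleton concentration-response, highest 50 uM. Radioligand binding on guinea pig striatal membranes, 2 h, filtration scintillation detection.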
# [13] = biological target: rat Mineralocorticoid Receptor (MR), Nr3c2 (gene 25672) (UniProt P22199); test: NVS_NR_rMR: NovaScreen (NVS) Nuclear Receptor Binding Assay for rat Mineralocorticoid Receptor (MR) (AID 2283355)
# Outline: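 Primary HTS ran in duplicate at a single 25 uM concentration, with concentration-series follow-up for actives. Receptor source: adrenalectomized rat brain supernatant, cell-free. Radioligand displacement read by scintillation at 24 h, relative to DMSO baseline.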
# [14] = biological target: PGR (gene 5241) (UniProt P06401); test: NVS_NR_hPR: NovaScreen (NVS) Nuclear Receptor Binding Assay for human Progestron Receptor (PR) (AID 2283360);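 also: active means loss of bound radioligand signal versus DMSO baseline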
# Outline: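 Competitive displacement of a labelled radioligand from T47D-derived receptor protein is measured in a cell-free format. Initial testing uses 25 uM in duplicate, with positive and negative controls on every plate.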
# [15] = biological target: rat Androgen Receptor (AR), Ar (gene 24208) (UniProt P15207); test: NVS_NR_rAR: NovaScreen (NVS) Nuclear Receptor Binding Assay for rat Androgen Receptor (AR) (AID 2283366)
# Outline: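 Actives from a duplicate single-concentration (25 uM) primary run went on to concentration series. Displacement of radioligand was counted by filtration and scintillation, 18 h post-dose, using prostate extracts from testosterone-pretreated rats, with DMSO as baseline.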
# [16] = biological target: Retinoic acid receptor alpha (Homo sapiens) (UniProt P10276); test: NVS_NR_hRARa_Agonist: NovaScreen (NVS) Nuclear Receptor Binding Assay for human Retinoic Acid Alpha Receptor Agonism (RAR) (AID 2283361)
# Outline: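 Agonist-mode TR-FRET binding format using extracted protein, measured at 2 h post-dosing. Initial duplicate single-point screen at 25 uM preceded concentration series for actives; activity was normalized to DMSO baseline.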
# [17] = biological target: human Thyroid Receptor Alpha (TRa), THRA (gene 7067) (UniProt P10827); test: NVS_NR_hTRa_Antagonist: NovaScreen (NVS) Nuclear Receptor Binding Assay for human Thyroid Receptor Alpha Antagonism (TRa) (AID 2283362);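 also: activity is loss of signal relative to DMSO baseline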
# Outline: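 In this biochemical format, receptor protein is dosed with chemical and read after 1 hour via AlphaLISA. Decreases from the DMSO baseline indicate antagonist activity; screening used 25 uM in duplicate before concentration-response confirmation.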
# [18] = biological target: human Adenosine Transporter (Adot), SLC29A1 (gene 2030) (UniProt Q99808); test: NVS_TR_hAdoT: NovaScreen (NVS) Transporter Assay for human Adenosine Transporter (Adot) (AID 2283368)
# Outline: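 Binding displacement on U937 extracted protein, read 1 h post-dose by filtration and scintillation counting. Primary duplicate test at 25 uM, then singleton concentration series with 50 uM top; DMSO baseline.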
# T1 sequence (P03372 whole entry, looked up, the tested form may be a part): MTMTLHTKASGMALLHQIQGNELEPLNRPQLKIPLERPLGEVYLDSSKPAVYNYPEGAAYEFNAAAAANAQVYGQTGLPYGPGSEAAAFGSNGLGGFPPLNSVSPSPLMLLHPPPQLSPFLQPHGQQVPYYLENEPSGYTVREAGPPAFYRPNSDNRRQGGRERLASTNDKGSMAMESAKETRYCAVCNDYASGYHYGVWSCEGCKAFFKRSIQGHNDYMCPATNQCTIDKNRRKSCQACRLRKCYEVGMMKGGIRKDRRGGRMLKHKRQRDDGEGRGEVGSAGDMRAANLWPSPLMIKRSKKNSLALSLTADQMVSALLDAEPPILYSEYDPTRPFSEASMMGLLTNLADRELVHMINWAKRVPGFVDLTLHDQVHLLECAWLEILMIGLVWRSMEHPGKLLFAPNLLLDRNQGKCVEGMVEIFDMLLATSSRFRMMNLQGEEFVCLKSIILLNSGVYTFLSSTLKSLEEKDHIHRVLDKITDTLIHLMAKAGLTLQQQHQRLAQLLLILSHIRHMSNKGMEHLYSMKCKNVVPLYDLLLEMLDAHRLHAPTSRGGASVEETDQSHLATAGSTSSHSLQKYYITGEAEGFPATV
# T1 sequence (Q92731 whole entry, looked up, the tested form may be a part): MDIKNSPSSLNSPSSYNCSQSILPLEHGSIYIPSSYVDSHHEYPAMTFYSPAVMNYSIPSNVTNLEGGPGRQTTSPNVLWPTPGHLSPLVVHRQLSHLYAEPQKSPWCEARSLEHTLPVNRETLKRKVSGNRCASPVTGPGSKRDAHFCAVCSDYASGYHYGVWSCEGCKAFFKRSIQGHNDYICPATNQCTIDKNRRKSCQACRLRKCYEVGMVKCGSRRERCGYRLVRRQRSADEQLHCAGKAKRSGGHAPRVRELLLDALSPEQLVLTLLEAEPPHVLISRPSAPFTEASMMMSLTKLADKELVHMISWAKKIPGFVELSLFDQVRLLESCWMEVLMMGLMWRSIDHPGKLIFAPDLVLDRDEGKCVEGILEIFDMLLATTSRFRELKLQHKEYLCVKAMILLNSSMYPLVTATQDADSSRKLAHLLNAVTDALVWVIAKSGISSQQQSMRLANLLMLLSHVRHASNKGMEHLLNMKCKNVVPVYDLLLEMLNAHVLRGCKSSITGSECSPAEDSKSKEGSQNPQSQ
# Estrogen receptor (Homo sapiens), sequence (P03372 whole entry, looked up, the tested form may be a part): as the sequence (P03372 whole entry, looked up, the tested form may be a part) above
# Retinoic acid receptor alpha (Homo sapiens), sequence (P10276 whole entry, looked up): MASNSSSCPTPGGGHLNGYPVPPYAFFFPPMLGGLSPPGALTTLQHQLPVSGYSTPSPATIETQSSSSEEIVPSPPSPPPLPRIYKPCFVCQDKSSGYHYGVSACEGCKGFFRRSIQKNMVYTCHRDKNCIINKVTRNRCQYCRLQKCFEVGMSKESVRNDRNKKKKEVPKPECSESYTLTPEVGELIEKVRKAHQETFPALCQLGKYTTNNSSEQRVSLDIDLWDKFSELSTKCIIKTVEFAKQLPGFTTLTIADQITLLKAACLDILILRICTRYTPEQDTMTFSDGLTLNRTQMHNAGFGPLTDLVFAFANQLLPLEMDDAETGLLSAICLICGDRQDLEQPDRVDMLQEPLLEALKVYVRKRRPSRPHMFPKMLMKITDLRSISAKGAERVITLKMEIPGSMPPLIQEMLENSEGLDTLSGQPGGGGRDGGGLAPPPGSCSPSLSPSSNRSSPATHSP
# Estrogen receptor beta (Homo sapiens), sequence (Q92731 whole entry, looked up, the tested form may be a part): as the sequence (Q92731 whole entry, looked up, the tested form may be a part) above
# Androgen Receptor/SRC-1 Co-activator, AR (gene 367), sequence (P10275 whole entry, looked up, the tested form may be a part): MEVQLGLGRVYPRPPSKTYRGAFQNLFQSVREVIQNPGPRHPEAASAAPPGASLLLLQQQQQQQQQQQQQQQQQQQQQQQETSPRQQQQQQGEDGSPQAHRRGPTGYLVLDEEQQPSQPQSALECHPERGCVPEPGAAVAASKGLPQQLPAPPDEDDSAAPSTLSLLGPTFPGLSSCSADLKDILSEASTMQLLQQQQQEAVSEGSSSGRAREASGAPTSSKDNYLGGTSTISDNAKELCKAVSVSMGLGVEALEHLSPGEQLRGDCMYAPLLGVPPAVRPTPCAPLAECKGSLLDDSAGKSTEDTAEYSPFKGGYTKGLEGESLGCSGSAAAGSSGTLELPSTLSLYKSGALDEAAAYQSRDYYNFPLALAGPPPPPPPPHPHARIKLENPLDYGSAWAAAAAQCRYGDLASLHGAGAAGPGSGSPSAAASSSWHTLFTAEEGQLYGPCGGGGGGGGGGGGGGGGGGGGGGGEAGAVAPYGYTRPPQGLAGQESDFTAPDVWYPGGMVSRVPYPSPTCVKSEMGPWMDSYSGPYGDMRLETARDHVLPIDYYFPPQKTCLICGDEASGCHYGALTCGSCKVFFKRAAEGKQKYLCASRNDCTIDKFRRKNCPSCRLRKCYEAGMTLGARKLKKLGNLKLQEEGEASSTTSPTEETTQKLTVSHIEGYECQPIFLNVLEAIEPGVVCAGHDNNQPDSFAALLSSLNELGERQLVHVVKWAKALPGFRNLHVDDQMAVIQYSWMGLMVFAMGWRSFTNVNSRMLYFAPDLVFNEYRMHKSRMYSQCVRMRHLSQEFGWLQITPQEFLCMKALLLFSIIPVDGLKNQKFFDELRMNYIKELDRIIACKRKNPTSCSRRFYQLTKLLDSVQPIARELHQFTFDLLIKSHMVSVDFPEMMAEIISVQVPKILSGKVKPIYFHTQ
# rat Androgen Receptor (AR), Ar (gene 24208), sequence (P15207 whole entry, looked up): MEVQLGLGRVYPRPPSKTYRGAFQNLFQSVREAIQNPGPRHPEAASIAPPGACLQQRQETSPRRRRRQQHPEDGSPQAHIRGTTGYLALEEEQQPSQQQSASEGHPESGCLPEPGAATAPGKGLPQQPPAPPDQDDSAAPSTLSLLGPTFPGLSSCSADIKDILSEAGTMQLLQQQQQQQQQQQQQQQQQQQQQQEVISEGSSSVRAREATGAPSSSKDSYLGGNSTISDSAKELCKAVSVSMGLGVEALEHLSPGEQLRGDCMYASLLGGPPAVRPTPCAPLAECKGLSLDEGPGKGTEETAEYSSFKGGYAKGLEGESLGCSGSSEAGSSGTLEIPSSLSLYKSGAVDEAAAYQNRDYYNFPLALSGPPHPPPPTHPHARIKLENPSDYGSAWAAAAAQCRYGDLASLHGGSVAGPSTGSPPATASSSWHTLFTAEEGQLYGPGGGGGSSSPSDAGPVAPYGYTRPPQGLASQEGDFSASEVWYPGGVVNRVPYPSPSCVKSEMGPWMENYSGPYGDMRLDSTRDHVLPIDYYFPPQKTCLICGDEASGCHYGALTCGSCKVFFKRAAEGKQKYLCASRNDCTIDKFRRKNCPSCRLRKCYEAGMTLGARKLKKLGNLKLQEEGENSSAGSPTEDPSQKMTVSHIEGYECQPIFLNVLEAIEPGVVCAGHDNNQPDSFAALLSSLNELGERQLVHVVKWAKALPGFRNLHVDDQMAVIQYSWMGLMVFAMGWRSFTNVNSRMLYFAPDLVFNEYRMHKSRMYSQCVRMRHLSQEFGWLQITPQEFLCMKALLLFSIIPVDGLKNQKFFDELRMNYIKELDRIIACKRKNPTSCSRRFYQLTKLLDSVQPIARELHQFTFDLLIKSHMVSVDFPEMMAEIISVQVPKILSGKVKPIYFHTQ
# Nuclear receptor subfamily 1 group I member 2 (Homo sapiens), sequence (O75469 whole entry, looked up): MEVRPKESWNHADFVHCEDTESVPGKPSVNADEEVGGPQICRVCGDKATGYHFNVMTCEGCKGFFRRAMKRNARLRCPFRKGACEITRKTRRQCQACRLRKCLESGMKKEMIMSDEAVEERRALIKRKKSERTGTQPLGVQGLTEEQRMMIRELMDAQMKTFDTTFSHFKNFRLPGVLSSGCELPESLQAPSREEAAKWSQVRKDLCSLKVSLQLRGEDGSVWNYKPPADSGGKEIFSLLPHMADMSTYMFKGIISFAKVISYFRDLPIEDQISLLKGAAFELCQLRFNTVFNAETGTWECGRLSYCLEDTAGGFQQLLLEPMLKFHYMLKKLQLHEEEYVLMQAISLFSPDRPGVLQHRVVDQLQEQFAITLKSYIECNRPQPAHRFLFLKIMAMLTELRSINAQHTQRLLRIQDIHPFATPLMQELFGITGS
# Glucocorticoid receptor (Homo sapiens), sequence (P04150 whole entry, looked up): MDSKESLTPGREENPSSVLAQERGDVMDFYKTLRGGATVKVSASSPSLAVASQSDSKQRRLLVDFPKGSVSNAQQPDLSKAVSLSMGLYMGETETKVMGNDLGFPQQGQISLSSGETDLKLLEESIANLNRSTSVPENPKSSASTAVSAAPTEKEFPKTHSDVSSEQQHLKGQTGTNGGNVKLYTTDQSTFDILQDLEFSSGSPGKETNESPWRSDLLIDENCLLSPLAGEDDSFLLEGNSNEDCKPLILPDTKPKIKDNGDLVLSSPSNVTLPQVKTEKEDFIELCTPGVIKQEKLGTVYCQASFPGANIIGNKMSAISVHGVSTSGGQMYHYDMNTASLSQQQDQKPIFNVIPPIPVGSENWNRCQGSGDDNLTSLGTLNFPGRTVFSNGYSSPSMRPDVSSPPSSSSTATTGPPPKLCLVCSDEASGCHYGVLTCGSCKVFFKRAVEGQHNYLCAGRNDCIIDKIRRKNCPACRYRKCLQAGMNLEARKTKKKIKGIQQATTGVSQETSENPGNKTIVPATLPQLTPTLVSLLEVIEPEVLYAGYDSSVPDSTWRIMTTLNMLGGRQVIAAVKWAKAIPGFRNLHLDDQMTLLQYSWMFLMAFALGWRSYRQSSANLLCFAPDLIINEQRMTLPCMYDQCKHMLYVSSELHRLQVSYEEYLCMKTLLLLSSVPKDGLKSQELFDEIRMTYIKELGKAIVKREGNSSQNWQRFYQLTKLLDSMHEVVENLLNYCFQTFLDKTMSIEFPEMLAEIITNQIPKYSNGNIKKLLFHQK
smiles,measurement,setting,value
CCCCCCc1ccc(N)cc1,outcome,[1],inactive
same,outcome,[2],inactive
same,AC50,[3],67.3 µM (active)
same,AC50,[4],30.1 µM (active)
same,outcome,[5],inactive
same,outcome,[6],inactive
same,AC50,[7],21.4 µM (active)
same,AC50,[8],50 µM (active)
C=CC(C)(CCC=C(C)C)OC(C)=O (stereo not drawn),AC50,[1],6.92 µM (active)
same,outcome,[2],inactive
same,outcome,[3],inactive
CCOC(=O)c1nc(C(Cl)(Cl)Cl)n(-c2ccc(Cl)cc2Cl)n1,outcome,[1],inactive
CCCCCCCCCCCCOC(=O)c1cc(O)c(O)c(O)c1,AC50,[2],11.9 µM (active)
same,outcome,[3],inactive
same,AC50,[4],11.9 µM (active)
same,AC50,[7],11.9 µM (active)
same,outcome,[8],inactive
same,AC50,[9],36.9 µM (active)
same,AC50,[10],12.7 µM (active)
CCCCCC(C)OC(=O)COc1ccc(Cl)c2cccnc12 (stereo not drawn),outcome,[1],inactive
same,outcome,[2],inactive
same,outcome,[3],inactive
same,outcome,[11],inactive
N=C(N)c1ccc(OCCCCCOc2ccc(C(=N)N)cc2)cc1,outcome,[1],inactive
same,outcome,[2],inactive
same,outcome,[3],inactive
same,AC50,[12],2.07 µM (active)
CCCCCCC(C)(C)C(=O)O,outcome,[2],inactive
same,outcome,[3],inactive
same,outcome,[4],inactive
same,outcome,[5],inactive
same,outcome,[6],inactive
same,outcome,[7],inactive
same,outcome,[8],inactive
O=C(c1cc(O)c(O)c(O)c1)c1ccc(O)c(O)c1O,outcome,[1],inactive
CCCCCCCCCCCC[N+](C)(C)CCCCCCCCCCCC,AC50,[1],46.8 µM (active)
CN(Cc1cnc2nc(N)nc(N)c2n1)c1ccc(C(=O)N[C@@H](CCC(=O)O)C(=O)O)cc1,outcome,[2],inactive
same,outcome,[3],inactive
same,outcome,[4],inactive
same,outcome,[5],inactive
same,outcome,[6],inactive
same,outcome,[13],inactive
same,outcome,[7],inactive
same,outcome,[14],inactive
same,outcome,[15],inactive
same,outcome,[12],inactive
Cc1cc(C(=C2C=CC(=Nc3ccc(S(=O)(=O)O)cc3)C=C2)c2ccc(Nc3ccc(S(=O)(=O)O)cc3)cc2)cc(S(=O)(=O)O)c1N,outcome,[2],inactive
same,outcome,[3],inactive
same,outcome,[4],inactive
same,outcome,[5],inactive
same,outcome,[6],inactive
same,outcome,[7],inactive
same,outcome,[8],inactive
same,AC50,[16],17.5 µM (active)
same,outcome,[17],inactive
same,AC50,[10],1.32 µM (active)
same,AC50,[11],0.574 µM (active)
same,AC50,[15],1.22 µM (active)
C[C@]12CC[C@@H]3c4ccc(O)cc4CC[C@H]3[C@@H]1CC[C@@H]2OC(=O)CCC1CCCC1,AC50,[1],0.00446 µM (active)
CCCCCCCCCC=CCC1CC(=O)OC1=O (stereo not drawn),outcome,[2],inactive
same,outcome,[3],inactive
same,outcome,[4],inactive
same,outcome,[5],inactive
same,outcome,[6],inactive
same,outcome,[7],inactive
same,outcome,[8],inactive
same,outcome,[11],inactive
O=C1Cc2ccccc2N1c1c(Cl)cccc1Cl,outcome,[1],inactive
NCCN,outcome,[2],inactive
same,outcome,[3],inactive
O=C1OC2(c3ccccc31)c1cc(I)c(O)c(I)c1Oc1c2cc(I)c(O)c1I,AC50,[16],19.9 µM (active)
CC(C)(c1ccc(Oc2ccc(N)cc2)cc1)c1ccc(Oc2ccc(N)cc2)cc1,outcome,[15],inactive
CS(=O)(=O)c1ccc([C@@H](CC2CCCC2)C(=O)Nc2cnccn2)cc1Cl,AC50,[18],25 µM (active)
